Test results as given in PubChem BioAssay (Tox21).
Results filed as inconclusive are left out. Values without a mark were called inactive. Activity calls are given as the source filed them. Calls come from the whole dose curve; as a rule, active = well fitted activation curve with a large enough effect in the repeat runs; inconclusive = weak or mixed curves, or effect the other way; inactive = no such curve, though single readings can be large or run the other way.

Test: qHTS assay to identify small molecule agonists of the retinoic acid receptor (RAR) signaling pathway (AID 1159553)
Details: C3RL4 RARE luciferase reporter, agonist, 6 h; series mostly up to 73.3 µM; activation: at the top concentration
Source text: National Center for Advancing Translational Sciences [NCATS] NIH Chemical Genomics Center [NCGC] U.S. Environmental Protection Agency [EPA] National Institutes of Environmental Health Sciences [NIEHS] National Toxicology Program [NTP] Assay overview: All-trans Retinoic acid (atRA) is the potent natural metabolite of retinol and plays an important role in normal embryonic development and maintenance of cellular phenotype in adult animals. atRA is the activating ligand for the retinoic acid receptors (RARs) which form heterodimers with retinoid X receptors (RXRs) on the retinoic acid response element (RARE). Through activation of the RAR/RXRs nuclear receptors, atRA regulates the transcription of a large number of protein-coding genes and regulatory RNAs. Intracellular levels of atRA are controlled by the retinol signaling pathway (RSP) that regulates the biosynthesis and catabolism of atRA to maintain physiological levels. Chemicals that interfere with the RSP can cause abnormal intracellular levels of atRA and therefore are potential developmental toxicants. To assess compounds for the potential adverse effect on embryonic development through interfering with retinol signaling, a cell-based RARE luciferase reporter gene assay was used. C3RL4 cell line (OARSA/CFSAN/FDA, Laurel, MD) was used to screen Tox21 10K compound library for identifying activators of the RSP.
Assay Protocol Summary: C3RL4 cells were seeded at 1,000/well in 5 uL of assay medium into white solid 1,536-well tissue culture plates (Greiner Bio-One North America Inc. Monroe, NC) using a Multidrop Combi (Thermo Scientific, Waltham, MA) dispenser. After incubation at 37 C and 5% CO2 for an overnight, 23 nL of compounds dissolved in DMSO, positive control or DMSO only were transferred by a Pintool station (Kalypsys, San Diego, CA). After 6 hr incubation at 37 C and 5% CO2, 5 uL of Amplite Luciferase reagent (AAT Bioquest Inc. Sunnyvale, CA) was added to each assay plate using a Flying Reagent Dispenser (FRD) (Aurora Discovery, San Diego, CA). Luminescence was quantified on a ViewLux plate reader (PerkinElmer, Waltham, MA) after 30 min incubation at room temperature.
% is set by controls: 0 for no effect and ±100 for the full control effect; potency is the fitted concentration of half-maximal effect.

**Q.** For `CC/C=C\CCOC(=O)c1ccccc1`, which Potency is on record?
**A.** The Potency was 68.6 µM (active).

**Q.** For `C[C@@H]1NC(=O)[C@@H](N)CNC(=O)[C@H](C2CCNC(N)=N2)NC(=O)/C(=C/NC(N)=O)NC(=O)[C@H](CNC(=O)C[C@@H](N)CCCN)NC1=O` (stereo not given in full), which activation is on record?
**A.** Its activation is 0.189% [at 0.756 µM].

**Q.** With `CN(C)c1ccncc1` as the compound, how does the “activation” value read?
**A.** Its value is 0.122%.

**Q.** Which “activation” value does the source give for `CCCCS` here?
**A.** The value was 0.0513% [at 94.8 µM].

**Q.** With `COC(=O)c1ccc(C(=O)O)cc1` as the compound, how does the “activation” value read?
**A.** Its value is -0.291%.

**Q.** Which “activation” value does the source give for `CNCCc1ccccn1` here?
**A.** Its value is 0.104%.

**Q.** Which activation does the source give for `C[C@@H]1CC[C@@]2(OC1)O[C@H]1C[C@H]3[C@@H]4CC[C@H]5C[C@@H](O)CC[C@]5(C)[C@H]4CC(=O)[C@]3(C)[C@H]1[C@@H]2C` here?
**A.** Its activation is 0.12% [at 8.36 µM].

**Q.** With `CCCCCC(CC)OC(=O)CCCOc1ccc(Cl)cc1Cl` (stereo not given) as the compound, how does the “activation” value read?
**A.** The value was -3.51%.

**Q.** For `O=C(O)COc1ccc2ccccc2c1`, which “activation” value is on record?
**A.** The value was 0.0238%.

**Q.** With `COc1cc(NS(=O)(=O)c2ccc(N)cc2)ncn1` as the compound, how does the “activation” value read?
**A.** Its value is -0.556%.

**Q.** With `O=C(O)Cc1c(Cl)ccc(Cl)c1Cl` as the compound, how does the “activation” value read?
**A.** Its value is 0.116%.

**Q.** Which “activation” value does the source give for `CNC(=O)c1c(I)c(NC(C)=O)c(I)c(C(=O)O)c1I` here?
**A.** Its value is 0.124%.

**Q.** Which “activation” value does the source give for `C[C@H]1COc2c(C3(N)CC3)c(F)cc3c(=O)c(C(=O)O)cn1c23` here?
**A.** The value was 0.122%.

**Q.** Which “activation” value does the source give for `CCN(CC)CC(=O)Oc1ccc(NC(C)=O)cc1` here?
**A.** Its value is 0.603%.

**Q.** With `CO/N=C(\C(=O)O)c1csc(NC(=O)CCl)n1` as the compound, how does the “activation” value read?
**A.** The value was 2.07%.

**Q.** For `CC1(C)C(=O)C(C)(C)C1=O`, which “activation” value is on record?
**A.** The value was -0.455%.

**Q.** For `CCCCCCC(O)CO` (stereo not given), which “activation” value is on record?
**A.** Its value is -0.155%.

**Q.** With `O=C(CCBr)N1CCN(C(=O)CCBr)CC1` as the compound, how does the “activation” value read?
**A.** The value was 0.369%.

**Q.** Which “activation” value does the source give for `CC(C)(O)c1ccc(C(C)(C)O)cc1` here?
**A.** Its value is 0.108%.

**Q.** With `CCCCCCCCCCCCCC(=O)OCC` as the compound, how does the “activation” value read?
**A.** The value was 1.03%.

**Q.** For `CCCCN(CCCC)CCCCCCN(CCCC)CCCC`, which “activation” value is on record?
**A.** Its value is -1.51%.

**Q.** Which “activation” value does the source give for `CC(C)c1cc(C(C)C)cc(C(C)C)c1` here?
**A.** The value was 0.288%.

**Q.** For `CCOC(=O)COc1ccc2c(C)c(CCN(CC)CC)c(=O)oc2c1Cl`, which “activation” value is on record?
**A.** Its value is 0.244%.

**Q.** For `C[n+]1ccccc1/C=N/O`, which “activation” value is on record?
**A.** The value was 2.44%.

**Q.** Which “activation” value does the source give for `Cc1ccc(O)c([N+](=O)[O-])c1` here?
**A.** Its value is -0.691% [at 94.8 µM].

**Q.** With `O=C(O)CCCCCCCCCC(=O)O` as the compound, how does the “activation” value read?
**A.** Its value is -0.451%.

**Q.** For `C=CCN(CC=C)CC=C`, which “activation” value is on record?
**A.** Its value is -2.51%.

**Q.** With `C/C=C/C(=O)CCCC` as the compound, how does the “activation” value read?
**A.** Its value is 2.72%.

**Q.** For `C=CCOC(=O)CCCCCCCC`, which “activation” value is on record?
**A.** Its value is 0.174% [at 94.8 µM].

**Q.** For `CCCC(=O)CC`, which “activation” value is on record?
**A.** The value was 0.462% [at 94.8 µM].

**Q.** Which “activation” value does the source give for `O=C[C@@H](O)[C@H](O)[C@H](O)CO` here?
**A.** The value was -1.77%.

**Q.** For `O=C(c1ccccc1)c1cccc(O)c1`, which “activation” value is on record?
**A.** The value was 7.47% [at 94.8 µM].

**Q.** With `COc1ccccc1N1CCN(CC(O)COc2cc(OC)c(OC)c(OC)c2)CC1` (stereo not given) as the compound, how does the “activation” value read?
**A.** The value was -2.83%.

**Q.** Which “activation” value does the source give for `Cc1cc(=O)oc2cc(O[C@@H]3SC[C@@H](O)[C@H](O)[C@H]3O)ccc12` here?
**A.** The value was 2.85%.

**Q.** With `CC(C)OCCO` as the compound, how does the “activation” value read?
**A.** Its value is 1.16%.

**Q.** For `CCCCN=C(N)N=C(N)N`, which “activation” value is on record?
**A.** The value was -6.05%.

**Q.** For `CC1(C)CC(N)CC(C)(C)N1`, which “activation” value is on record?
**A.** Its value is -0.799%.

**Q.** Which “activation” value does the source give for `C=CCCCCCCCCCCCCCC` here?
**A.** Its value is -0.95% [at 34.3 µM].

**Q.** For `c1coc(Cn2cccc2)c1`, which “activation” value is on record?
**A.** The value was 1.49%.

**Q.** With `C=CCN1CCc2nc(N)sc2CC1` as the compound, how does the “activation” value read?
**A.** The value was 0.749%.
